Over roughly 35,000 sequences, “fluorescence intensity (a.u.)” has its median near 10,000; the highest 2% begin near 52,000. The entries come from a sample that favours the highest values as a whole.

The source of these data is PMC7819943, “Rice protein-binding microarrays: a tool to detect cis-acting elements near promoter regions in rice”.

The test addresses T1, OsWOX13 (Oryza sativa, UniProt Q5QMM3 1-267).
T1 sequence: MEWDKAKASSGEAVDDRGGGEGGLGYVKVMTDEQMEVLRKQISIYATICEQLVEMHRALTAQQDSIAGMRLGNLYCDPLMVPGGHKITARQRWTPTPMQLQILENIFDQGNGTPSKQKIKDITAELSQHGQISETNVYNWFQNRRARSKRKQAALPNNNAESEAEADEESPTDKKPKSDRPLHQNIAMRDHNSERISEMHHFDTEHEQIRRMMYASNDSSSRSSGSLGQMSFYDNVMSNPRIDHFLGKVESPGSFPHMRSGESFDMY
Put plainly: protein-binding microarray (RPBM); PBS, 2% BSA, 51.3 ng/ul salmon testes DNA, 50 uM zinc acetate, 200 nM TF, 25 C, 1 h; high values mean tight binding. The conditions noted are these: protein: recombinant; tags: N-terminal polyhistidine and DsRed monomer fusion (pET32a); label: CyDye5-dUTP incorporated in the synthesized complementary strand; 3' TTTTT single-stranded linker to array surface; dsDNA, one strand shown. The gist of the method:
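An Axon 4000B scanner gave the binding signal as per-feature fluorescence intensity in arbitrary units. This followed washing of a custom Agilent array that had been incubated for 1 h at 25 °C with 200 nM protein in PBS, 2% BSA, salmon testes DNA and 50 µM zinc acetate. The proteins were transcription factors fused at the N-terminus to polyhistidine and DsRed, expressed in E. coli BL21-CodonPlus and purified on Ni–NTA.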
As for “TTTTGAAATTTCAGATTATTTTGTGTGGTTTTGTAATTTGCGGAGTCACCTAGTGCAG”, the binding signal was 4570 fluorescence intensity (a.u.).

For the sequence “GTTTCTAATTAACTAAATTAATTAATTAGCATGATTGGTCCGGAGTCACCTAGTGCAG”, the binding signal is 64700 fluorescence intensity (a.u.).

For “ATTTTAAATTTATTATATGATGATTAATTTGGGAATGAGGCGGAGTCACCTAGTGCAG”, the binding signal was 28400 fluorescence intensity (a.u.).

“ACTAATTATAAATCAGAACGATTTATTAACTACTCAATAACGGAGTCACCTAGTGCAG”: the binding signal was 24400 fluorescence intensity (a.u.).

Regarding “GATTCAATGATGGATTTAATAAAACTAATTTGGTATTGCTCGGAGTCACCTAGTGCAG”, the binding signal was 18700 fluorescence intensity (a.u.).

Take “TTGGACACTAATTATAAATATTAAATATAGACTATTAATACGGAGTCACCTAGTGCAG”: the binding signal was 4640 fluorescence intensity (a.u.).

With “ACCCAAAATTAACTCTAAACTTAAGTTTCAAAATCTAAATCGGAGTCACCTAGTGCAG”, the binding signal was 7640 fluorescence intensity (a.u.).

For the sequence “TTATAATTAGTATTTTCATTGTTGTTAGATGATAAAACATCGGAGTCACCTAGTGCAG”, the binding signal is 17500 fluorescence intensity (a.u.).

With “TTCTCTAGCCCTAAATATGCCGAAGAATATTCCATGTCTCCGGAGTCACCTAGTGCAG”, the binding signal was 64900 fluorescence intensity (a.u.).

Regarding “GTTACTGCATGATTTGCTAGATGTATTTTATGACAACAGACGGAGTCACCTAGTGCAG”, the binding signal was 12900 fluorescence intensity (a.u.).

On to “AAAATAAATTGACAACATTCGTACAATATATATAAATATCCGGAGTCACCTAGTGCAG”, for which the binding signal was 25900 fluorescence intensity (a.u.).

“AGGTTGCAATCATTGGCCAGACGTTGCATGTCGTTGTTGACGGAGTCACCTAGTGCAG”: the binding signal is 13700 fluorescence intensity (a.u.).

With “AATTAAATTTTAACTATTAATATTATATTTTATAAATATTCGGAGTCACCTAGTGCAG”, the binding signal was 6480 fluorescence intensity (a.u.).

Take “AATTCTAATTGGGGAGCATTTAAAGGCTGGGTTTTAGTGGCGGAGTCACCTAGTGCAG”: the binding signal is 20100 fluorescence intensity (a.u.).

On to “GAAATTAATAACAAATTAAAACCAGAGCCAGCTGACTGCTCGGAGTCACCTAGTGCAG”, for which the binding signal was 21700 fluorescence intensity (a.u.).

As for “AGTGATTAATGAGACAAATAGTACTTTATTGTGACAAGTACGGAGTCACCTAGTGCAG”, the binding signal is 30900 fluorescence intensity (a.u.).

Regarding “GCTAATAGATTGCTATTGTATCTGCTCTTATGCATGATCGCGGAGTCACCTAGTGCAG”, the binding signal was 61200 fluorescence intensity (a.u.).

Consider “GATAAGTAAATTAATTGGAAGAAAGAAATCAGTGGGGAGGCGGAGTCACCTAGTGCAG”, for which the binding signal was 13500 fluorescence intensity (a.u.).

For the sequence “CCAAAATTTGATAGAATCTATTCCGAAGCGTCCAATGTTTCGGAGTCACCTAGTGCAG”, the binding signal was 33400 fluorescence intensity (a.u.).

For “GATTTGATTTAAATCTTGAATAAATTTAATAAAATCCTATCGGAGTCACCTAGTGCAG”, the binding signal was 10000 fluorescence intensity (a.u.).

Regarding “GTTGATTTCACGACCTGCTCGCTGAGGAATGGAGGTCCAGCGGAGTCACCTAGTGCAG”, the binding signal is 3180 fluorescence intensity (a.u.).

In the case of “TCGTAAATTTAAATCCATAGATTTAAGGAATACTTAGGCTCGGAGTCACCTAGTGCAG”, the binding signal was 25900 fluorescence intensity (a.u.).

In the case of “CTAATTAGGTCCAGGACATTAAATGGGTTGATTACGTCACCGGAGTCACCTAGTGCAG”, the binding signal was 8450 fluorescence intensity (a.u.).

As to “AATAAATTGTATTAATAACAAATTAGTCTATTCTATTAAACGGAGTCACCTAGTGCAG”, the binding signal is 24100 fluorescence intensity (a.u.).

Consider “CTACCTTTAATTAGCTTTGCCATAAACGACGTGGGAGTATCGGAGTCACCTAGTGCAG”, for which the binding signal was 10300 fluorescence intensity (a.u.).

“GCTGACAGGGACAATCGGATGGAGCAGAATGTCTGAACGTCGGAGTCACCTAGTGCAG”: the binding signal was 11000 fluorescence intensity (a.u.).

As to “ATATAATTAATTAAAATATTAATTATTATTTGTAAAATGGCGGAGTCACCTAGTGCAG”, the binding signal was 65500 fluorescence intensity (a.u.).

For “ATATCAATTAATGCTTCAAGATTAGCACCCATATTATATGCGGAGTCACCTAGTGCAG”, the binding signal was 35100 fluorescence intensity (a.u.).

As for “GTGACTGATTGACAGTATCAACCATCTAGTGTTAAGATAGCGGAGTCACCTAGTGCAG”, the binding signal was 52800 fluorescence intensity (a.u.).

“TGGCCGGTGATTTACCGTACTAGTGATGTATGCGTGCAAACGGAGTCACCTAGTGCAG”: the binding signal is 3650 fluorescence intensity (a.u.).

In the case of “GGAAATTTAACTATTTGCCACTTTTAGGTTTATCAATTATCGGAGTCACCTAGTGCAG”, the binding signal was 4880 fluorescence intensity (a.u.).

As for “AAAGATAATTGAAAAGTAAACTTGTTGACAGACGGAATCCCGGAGTCACCTAGTGCAG”, the binding signal was 30400 fluorescence intensity (a.u.).

As to “AAACAGACAAACTACACTAATTGTGATGACTCTGGATTTTCGGAGTCACCTAGTGCAG”, the binding signal is 8340 fluorescence intensity (a.u.).

With “ATACTAATTACTTAATTAGTGACCAGTGATCACTTGTGTGCGGAGTCACCTAGTGCAG”, the binding signal was 45800 fluorescence intensity (a.u.).

On to “GATTAATTTAGAAATTTTGAATTCTATTACATAATGATCACGGAGTCACCTAGTGCAG”, for which the binding signal is 20600 fluorescence intensity (a.u.).

In the case of “GGTAATTTGTCCGGTATTGAAAGTTTAGGGTGAGCAATGTCGGAGTCACCTAGTGCAG”, the binding signal was 22900 fluorescence intensity (a.u.).

As for “CTGGATTGGTGATTGATTATCCGAGCAAGCAAAGACGATGCGGAGTCACCTAGTGCAG”, the binding signal was 63800 fluorescence intensity (a.u.).

In the case of “AAACCATTAGCGCATAATTTATTGAGTTTTAATTATTTCACGGAGTCACCTAGTGCAG”, the binding signal was 6070 fluorescence intensity (a.u.).

As for “ATAACAGTGATTGATCTGTTAAATATCCGATACGGGTAGGCGGAGTCACCTAGTGCAG”, the binding signal is 65200 fluorescence intensity (a.u.).

Consider “AATCCTCTTAATTATTATTAGCGGTTCGTCCTATGATCTTCGGAGTCACCTAGTGCAG”, for which the binding signal was 7080 fluorescence intensity (a.u.).

“AACTAAAACACAGAAATTGATAGTCCAGCAAAACTAGCCCCGGAGTCACCTAGTGCAG”: the binding signal was 5180 fluorescence intensity (a.u.).

For the sequence “GATGATTGACTTATTATGCTATAATAATATGCTGAATGAACGGAGTCACCTAGTGCAG”, the binding signal is 40600 fluorescence intensity (a.u.).
